From the supplement of paper PMC12494721
Structures can show the parent of a compound that is named as a salt. A number with no mark means an inactive call.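 Rule for the calls: for the amine columns active = adjusted P below 0.05 in both replicates with a change the same way and a mean fold change under 0.8 or over 1.25; inactive = the rest.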

system: Ruminococcus gnavus DSM 108212; assay: fold change of 2-Phenylethylamine concentration vs plate DMSO controls (fold change (ratio)); higher = more amine produced, active = hit call of the paper (significant change in both replicates, either direction); conditions: incubation time: 27 h, anaerobic, 37 °C
Outline: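 Amine values are fold changes relative to DMSO-only wells on the same plate. They derive from 27 h, 37 °C anaerobic mGAM cultures of four gut bacterial strains in 80 µL wells, dosed at 20 µM final, or 50 µM final for sweeteners. Extraction of the whole culture, LC–triple-quadrupole MS in dynamic MRM mode, external calibration curves and within-batch drift correction were used, with 2 biological replicates averaged.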

Row | Structure (SMILES) | fold change of 2-Phenylethylamine concentration
1 | CN1CCC(=C2c3ccccc3CCc3cccnc32)CC1 [Azatadine maleate] (20 µM) | 1.03
2 | CC(=O)OC[C@H]1O[C@@H]([S-])[C@H](OC(C)=O)[C@@H](OC(C)=O)[C@@H]1OC(C)=O.CCP(CC)CC.[Au+] [Auranofin] (20 µM) | 0.0596 (active)
3 | C=CCOC(Cn1ccnc1)c1ccc(Cl)cc1Cl (configuration not stated) (20 µM) | 1.07
4 | CC[C@H](C)C(=O)O[C@H]1CCC=C2C=C[C@H](C)[C@H](CC[C@@H]3C[C@@H](O)CC(=O)O3)[C@H]21 [Mevastatin] (20 µM) | 1.04
5 | NS(=O)(=O)c1cc2c(cc1Cl)NC(Cc1ccccc1)NS2(=O)=O (configuration not stated) [Benzylhydrochlorothiazide] (20 µM) | 1.07
6 | O=c1[nH]c(=O)n(C2CCCO2)cc1F (configuration not stated) [Tegafur] (20 µM) | 1.03
7 | Cc1nn(C)c(Oc2ccccc2)c1/C=N/OCc1ccc(C(=O)OC(C)(C)C)cc1 (20 µM) | 0.974
8 | CS(=O)(=O)OCCCCOS(C)(=O)=O [Busulfan] (20 µM) | 1.09
9 | CCSc1ccc2c(c1)N(CCCN1CCN(C)CC1)c1ccccc1S2 [Thiethylperazine maleate] (20 µM) | 0.915
10 | Cc1ncc([N+](=O)[O-])n1C [Dimetridazole] (20 µM) | 0.218 (active)
11 | CC[C@@H]1C(=O)OC[C@@H]1Cc1cncn1C [Pilocarpine nitrate] (20 µM) | 0.965
12 | Clc1ccc(C(Cn2ccnc2)OCc2ccsc2Cl)c(Cl)c1 (configuration not stated) [Tioconazole] (20 µM) | 0.275 (active)
